Results as given in the supplement of paper PMC6555819.

test system: VDR:RXRa (NR concentration 270 nM, RXRa partner concentration 90 nM); assay: PBM binding z-score (relative to random genomic background probes); higher = stronger binding; sequences stand for … in GC…GCGATTGACAGCGTAGAATGAAGG
Experimental: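 Protein-binding microarray (Agilent 4x180K custom design, double-stranded 60-nt probes: 5' GC cap, 34-nt variable region, 24-nt constant primer region; full probe sequence given). Purified or IVT nuclear receptor:RXRα heterodimers (3:1 NR:RXRα, mostly 270:90 nM) or homodimers were incubated for 1 h in PBS with 2% milk and no ligand, then detected with Alexa488 antibodies. Fluorescence from o1-orientation probes (~5 replicates averaged) was converted to z-scores against 500 random hg19 background probes. Variable regions are seed direct-repeat (DR0–DR5) sites, all their single-nucleotide variants and half-site ablations.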

Sequence | PBM binding z-score
AGATTGAGGTTAAGATCAGGGAAACAGAATACAT | 1.42
CGTCAAAGTTCAATGTAACGTAACAGAAAGCAGC | 3.74
CAAACTAGGTCAGAACAGGACAGTGAAGGATGAT | 0.899
ATATGTTGGTTATCGGGTCATTCAGTTTGCGCAT | 4.86
TCGAGTTGGTTAGTCGGGGCATTCAGCCAACATA | 0.43
TTACCAAGGTGAGCCGAGGTCGTTGATCCAACTC | 4.51
GATAGAGGGTCAGCTAGAGGCCAGAGTATGGAAA | 2.45
CGTCCAACGTCAGAGAGGTCAGTGAATGCCGAGT | 3.23
GCAGACAGGTGAAACGCAGGCAACTCAGGGTGGC | -0.567
ATCTCTAGGAAACAAGTTCAGTGAAAGAGAGGAC | 1.45
GCAGACAGGTGAAACGCAAGTAACTCAGGGTGGC | -0.526
CCTCGGAGGACAACAGTAGGTCAGAGCTGCCAGA | 0.152
CCTACTGGGCCTCGAAAGGTCATTGATTCAGTGA | 3.34
ACTAGCAGGCCAAGTTTGGGTCGCTCAAACAAAG | -0.328
AGAACGAGGGCAATGAGTGGATAGCACGGGTGGC | 1.49
TTACCAAGGTGAAGGTCGTTGCTCCCTCTGTAGA | 1.36
TCTAGTAGATCAACAGGAGGTTAAGAAAGATCGA | 0.713
CCGACTGGGGCAGAAAGGATACCATACCATCCGG | -0.772
GCTAGTTGGTCAGTAAAAGGTCAGACACCGGTCG | 2.38
CCTCGAAGGACAACAGGAGGTCAGAGCTGCCAGA | 1.73

Sequence | PBM binding z-score
ACAGACAGGTGACGAAGGTAACTCAGGCTATCAT | 0.352
CCTTACGGTTCAAGGTTATAGCACGGGTGGTACG | 2.72
CCAGACAGGTGAGAAGGTAAGTCAGCCTCGATTA | -0.106
TCTAGCAGGCCAGAGGGTCACTCACGAGGTACGG | 1.33
CGTCAAAGTTGAAGGTAACGTAACAGAAAGCAGC | -0.0741
AGAATGAGGTTATTAAGATCAGGGATTTGCGGTC | 2.6
GCATATAGGTAATATAAGGTGAAAGTCCGATTGT | 0.397
CGTCCAAGGTCAAGGTCCGTGAAAGAGACTCGAA | 4.04
ATCTCTAGGTAACAAGTTTAGTGAAAGAGAGGAC | 0.823
GCTGCTAGGTCAGTTTGGTCAGCTAACGGGTACG | 0.529
CCTACTGGGCCATTCATAGGTCATTGATCATATG | 1.24
ACTATTAGTTGAGACGAGGGCATCCGATAGGTTG | 0.918
CGAACTACGTCAGAACAGGACAGTGAAGGATGAT | -0.451
CAAACTAGGTCACCGGAAGGTCAATGTCCGCATG | 5.36
ATACCAAGGTGATCGTGGGGTCGTTGATACTAAC | 3.44
CCTCCTGGGCCAAAAAGGTCATTGATGCCGATAA | 4.94
ACTAGCAGGCCAAGTTTCGGTCACTCAAACAAAG | -0.204
ATATGTAGGTTAAGGCTCATTCAGGTTGGTTCGC | 0.395
ATGTGTAGGTTAGCTGGGGTCATTCAGACTAGGC | 6.24
ATCTCTAGGTAAAGATACTTCAGTGAATGCAAAT | 0.244
